Assays:
Test in all cases: PBM binding z-score (relative to random genomic background probes); higher = stronger binding; sequences stand for … in GC…GCGATTGACAGCGTAGAATGAAGG
[1] = test system: FXR:RXRa (NR concentration 270 nM, RXRa partner concentration 90 nM)
Outline: (§1)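 Binding z-scores take random background probes as their reference. They come from custom Agilent 4×180K protein-binding microarrays incubated 1 h with ligand-free nuclear receptor dimers, with antibodies against each partner (one per run) detecting binding. Scanned fluorescence was regression-normalized.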

[2] = test system: LXRa:RXRa (NR concentration 270 nM, RXRa partner concentration 90 nM)
Outline: as §1

[3] = test system: LXRa homodimer (NR concentration 270 nM)
Outline: as §1

[4] = test system: LXRb:RXRa (NR concentration 270 nM, RXRa partner concentration 90 nM)
Outline: as §1

[5] = test system: LXRb homodimer (NR concentration 270 nM)
Outline: as §1

[6] = test system: PPARa:RXRa (NR concentration 270 nM, RXRa partner concentration 90 nM)
Outline: as §1

[7] = test system: PPARg:RXRa (NR concentration 180 nM, RXRa partner concentration 90 nM)
Outline: as §1

[8] = test system: PPARg:RXRa 270nM:90nM, anti-RXR (NR concentration 270 nM, RXRa partner concentration 90 nM)
Outline: as §1

[9] = test system: PPARg:RXRa 30nM:10nM, anti-RXR (NR concentration 30 nM, RXRa partner concentration 10 nM)
Outline: as §1

[10] = test system: PPARg:RXRa 90nM:30nM, anti-RXR (NR concentration 90 nM, RXRa partner concentration 30 nM)
Outline: as §1

Row | Sequence | PBM binding z-score [1] | PBM binding z-score [2] | PBM binding z-score [3] | PBM binding z-score [4] | PBM binding z-score [5] | PBM binding z-score [6] | PBM binding z-score [7] | PBM binding z-score [8] | PBM binding z-score [9] | PBM binding z-score [10]
1 | GCTATTGGTTGAAAGGGCAACCGAATGATTCTCG | 0.353 | 0.664 | -0.156 | 0.954 | -0.225 | 2.36 | 2.29 | 4.34 | 1.94 | 4.37
2 | ACTAGTTGGCCAGCTGAGGTCACACACAATTCGG | 2.99 | 2.85 | 1.49 | 3.25 | -0.00517 | 3.54 | 1.55 | 1.67 | 0.296 | 1.05
3 | ATCTCTTGGTAAAGATAGTTCAGTGAATGCAAAT | 0.445 | 0.78 | 0.577 | 0.693 | 0.423 | 0.553 | 0.212 | 0.257 | 0.185 | 0.285
4 | GTTAGCAGGCCATTTGGGTCACTCAATGACGGGC | 0.439 | 0.0472 | -0.523 | 0.205 | -0.589 | 1.36 | 0.776 | 0.698 | -0.489 | 0.0806
5 | TGTCGGAGGACACGAAAGGTCAGAGCTCGACATC | 3.25 | 3.96 | 2.69 | 3.16 | 0.015 | 3.69 | 1.62 | 2.54 | 0.799 | 1.53
6 | CGGACTAGGTCATTGACAGGACAGTGAATAGTAA | 3.76 | 2.45 | 0.229 | 1.86 | -0.21 | 4.05 | 6.69 | 5.73 | 2.87 | 4.89
7 | AGAATGAGGTTGAGATCAGGGAAACAGAATACAT | 0.277 | 0.207 | -0.104 | 0.224 | -0.585 | 0.66 | 0.524 | 0.227 | 0.329 | 0.246
8 | CCTAGTTGATCAAGGTCACACACGCTATAGGTAC | 4.38 | 4.15 | 2.75 | 4.06 | 1.42 | 4.36 | 2.96 | 3.19 | 1.28 | 2.24
9 | CAAACTAGGTCAAGTGGTCAAAGTCCGCTTCCCG | 4.81 | 3.79 | 1.15 | 2.42 | 0.597 | 5.45 | 8.38 | 7.13 | 5.18 | 6.97
10 | GCTCGGAGGACAAGGGCAGAGCTTTGTCCGTAGA | -0.487 | -0.674 | -0.975 | -1.04 | -1.47 | -0.451 | -0.879 | -0.532 | -1.18 | -0.777
11 | ATATGTAGGTTAGCTGGGGTCATTCAAACTAGGC | 5.07 | 5.84 | 3.67 | 5.17 | 1.92 | 5.21 | 5.74 | 5.36 | 2.92 | 4.91
12 | CGTCCAAGGTCTATGCTAGGTCAGTGAAAGCATT | 0.1 | 5.48 | 0.995 | 2.27 | -0.26 | 0.535 | -0.39 | -0.288 | -0.641 | -0.388
13 | GCGACTGGGGCAAAGCAGGTCACCATAAGGTTGG | 0.839 | 1.93 | -0.00602 | 1.53 | -1.06 | 3.18 | 2.77 | 2.65 | 0.521 | 1.7
14 | CCTACCGGGCCACGAAAGGTCATTGATTCAGTGA | 3.59 | 5.17 | 5.04 | 4.36 | 0.399 | 4.26 | 1.96 | 2.98 | 0.636 | 1.92
15 | CCTACTGGGCCATCCAGAGGTCATTGATCATATG | 2.46 | 4.37 | 6.73 | 3.84 | 0.613 | 4.07 | 2.72 | 3.35 | 0.809 | 2.2
16 | AGTCAAAGTTCACTAGGTAACGCAAGATTCAGCT | 5.26 | 4.86 | 2.69 | 2.93 | 0.956 | 4.83 | 7.22 | 6.82 | 3.62 | 6.03
17 | TCTAGTTGGTCACGGAGCTCACACACGACGGGTA | 0.213 | 0.0936 | -0.438 | 0.0145 | -0.134 | 0.663 | 0.998 | 1.56 | 2.94 | 2.33
18 | TAGAGTAGGTTAGGGGCATTCAGAATGGCGTCGA | 0.854 | 0.929 | 0.289 | 1.66 | 2.45 | 2.24 | 2.29 | 3.01 | 1.48 | 2.6
19 | TCTAGCAGGCCAGAGGGTCACTCGAGAGGTACGG | 0.927 | 0.659 | -0.59 | 0.806 | -1.36 | 2.11 | 1.36 | 2.59 | 1.79 | 2.52
20 | TCTTGTAGATCAAAGGTTCAGAAAGCCGAAGCCT | 0.694 | 0.971 | 0.565 | 0.863 | 0.0761 | 2.17 | 3.23 | 5.21 | 4.26 | 5.21
21 | TCATATAGGTAAATCCTAGGTGAAAGTCCGATCT | 0.916 | 0.69 | -0.094 | 0.537 | -0.0667 | 1.47 | 0.85 | 2.16 | 3.66 | 2.72
22 | ATCTCTTGGTAACCAAGTTCAGTGAATGCCGAAC | 0.478 | 1.31 | 0.59 | 1.22 | 0.681 | 0.472 | 0.0645 | 0.369 | -0.134 | 0.145
23 | GAAACAGGGTCAGCTAGAGGCCAGAGTATGGAAA | 5.08 | 2.78 | -0.301 | 2.7 | -0.705 | 4.97 | 4.24 | 3.85 | 0.859 | 2.72

From the supplement of paper PMC6555819
